Sampled rows, rich in hits. Any-hit rate of the full collection: about 5.2%.
SMARCA2 act = increases SMARCA2 function in MMTV reporter cells | MG213 cells, MMTV-luciferase reporter, dexamethasone, overnight | activation, % at 9.1 µM | actives 1% (n = 370,000) | AID 652017; in the data active means activation above about 7.8%;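 further: 0% = vehicle wells and 100% = reference activator wells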
SKN-1 block = C. elegans SKN-1 inhibition | C. elegans VP596 Pgst-4::GFP/RFP ratio, acrylamide-induced, 24 h | inhibition, % at 21.8 µM | actives 0.49% (n = 360,000);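 active means interference check ratio from 0.5 to 1.5 plus GFP to RFP signal ratio inhibition reaching or exceeding a fixed threshold, cut at about 30% in these data, passing the limit was not always enough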
Vif inh = inhibitors of HIV Vif; HEK293T cells, Vif self-association by quenched fluorescence, imaging, 24 h; inhibition, % at 7.49 µM; actives 0.35% (n = 340,000); AID 602346; in the data active means inhibition above about 50%, passing the limit was not always enough
NadD block = blocks S. aureus nicotinate mononucleotide adenylyltransferase; actives 0.78% (n = 360,000); purified NadD enzyme, colorimetric absorbance read-out; inhibition, % at 20 µM; in the data active means inhibition above about 26%
NR3A LBD binder = modulators (binders) of human NR3A ligand-binding domain. Tm shift relative to glycine control, % at 25 µM. NR3A LBD differential scanning fluorimetry, Tm shift; 0% = protein alone, 100% = glycine-bound protein. actives 2.5% (n = 340,000);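 active means melting temperature shift of at least 10% of the positive control shift, at one fixed dose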
esBAF inh = inhibitors of esBAF chromatin remodeling in mouse ES cells. AID 602393. actives 2% (n = 350,000). reporter increase, % at 12.5 µM. Bmi1-luciferase knock-in reporter, 24 h; 100% = twice the neutral-well signal; in the data active means activation above about 40%;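 further: 0% = median of the plate's neutral control wells and 100% = double that signal; a rise in the Bmi1 reporter signal indicates esBAF inhibition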
An asterisk follows results filed as active; ? = inconclusive; nt = not tested or not shown.

SMILES	SMARCA2 act	SKN-1 block	Vif inh	NadD block	NR3A LBD binder	esBAF inh
COc1ccc(/C=N/n2c(-c3ccc(C)cc3)n[nH]c2=S)cc1OC	-3	10	99*	2	2	-10
Cc1cc2ncn(/N=C/c3ccc([N+](=O)[O-])o3)c2cc1C	-2	-2	6	-2	10*	19
COc1ccc(/C=N/NC(=O)C2COc3ccccc3O2)cc1OC (stereo not given)	1	5	-4	7	-3	nt
CCC(=O)Nc1nn(C)c2nc3c(C)cccc3cc12	-2	11	2	-1	-1	-5
CS(=O)(=O)c1ccc2nc(NC(=O)c3ccccc3Br)sc2c1	7	-4	4	-8	0	58*
CC(C)(C)SCCNC(=O)/C=C/c1ccc(F)cc1	5	-7	5	-1	-1	nt
CN1c2ccc(-c3cccc(F)c3)cc2[C@@H]2[C@@H](CCN2S(=O)(=O)c2cccc(F)c2)[C@H]1CO	nt	nt	nt	nt	nt	3
C[C@@H]1CN([C@H](C)CO)C(=O)c2cc(N(C)C)ccc2O[C@@H](C)CCCCO[C@H]1CN(C)C(=O)Nc1ccccc1	nt	nt	nt	nt	nt	-4
O=[N+]([O-])c1ccc(COc2ccc(-c3[nH]ncc3-c3ccccc3)c(O)c2)cc1	-4	2	1	15	25*	nt
N/C(=N\OC(=O)c1cccc2ccccc12)c1cccnc1	8	24	-3	3	-11	44*
CC1CN(c2ccc([N+](=O)[O-])cc2Cl)CCN1S(C)(=O)=O (stereo not given)	-2	-15	0	-5	1	5
O=C(Nc1ccccc1O)c1c(O)c2c([nH]c1=O)CCCC2	4	9	1	-6	14*	85*
CCC(=O)Nc1ccc2c(c1)C(=O)N(C)C[C@H](OC)[C@H](C)CN(C(=O)CC)[C@H](C)CO2	nt	nt	nt	nt	nt	-4
CCOC(=O)c1[nH]c(C)c(/C(O)=C2\C(=O)C(=O)N(CCCN3CCOCC3)C2c2cccnc2)c1C (stereo not given)	0	5	7	3	-1	nt
C[C@H](NC(=O)C[C@H]1C[C@@H]2c3cc(NC(=O)CN(C)C)ccc3O[C@@H]2[C@H](CO)O1)c1ccccc1	nt	nt	nt	nt	nt	-2
COc1ccc(N(C)C(=O)CCC(=O)Nc2ccc3nc(N4CCOCC4)cc(C)c3c2)c(OC)c1	1	-27	-7	1	-2	-2
O=C(NCCN1C(=O)S/C(=C\c2ccccc2)C1=O)C1CCN(S(=O)(=O)c2cccs2)CC1	0	27	6	0	15*	nt
CS(=O)(=O)Nc1ccc(-c2nnc3n2CCCCC3)cc1	-1	-5	-13	-5	-2	0
O=C(NNC(=O)c1ccccc1O)c1cccc(Br)c1	3	-6	5	-3	-1	46*
C[C@H]1CN([C@@H](C)CO)C(=O)Cc2cc(NS(=O)(=O)c3ccc(Cl)cc3)ccc2O[C@@H]1CN(C)Cc1ccc(Oc2ccccc2)cc1	nt	nt	nt	nt	nt	-1
CCC(C)NC(=O)Cn1c(=O)n(-c2ccccc2)c(=O)c2ccc(C(=O)NCc3ccco3)cc21 (stereo not given)	-3	24	61*	5	-1	-3
O=C1/C(=C/c2ccc(N3CCCC3)cc2)NC(=S)N1C1CC1	-1	25	54*	3	-9	48*
CNC[C@@H]1OCCCC[C@@H](C)Oc2ccc(NS(=O)(=O)c3ccccc3)cc2C(=O)N([C@H](C)CO)C[C@@H]1C	nt	nt	nt	nt	nt	-12
CC(=O)Nc1ccc(NC(=O)c2ccc(COc3ccccc3)cc2)cc1	-3	-4	2	2	10*	-6
Cc1nnc(-c2cccc(Br)c2)c2cn(-c3cccc(Br)c3)nc12	0	36*	-2	18	-3	-8
SMILES	SMARCA2 act	SKN-1 block	Vif inh	NadD block	NR3A LBD binder	esBAF inh
O=[N+]([O-])c1ccc(N/N=C/c2ccccc2O)cc1	-3	7	-18	-10	38*	69*
O=C(CNC(=O)c1ccccc1Cl)N/N=C/c1ccc2c(c1)OCO2	0	5	7	-3	-3	12
O=C(NC(=S)Nc1ccc(-c2ccccc2)cc1)c1ccccc1	0	26	2	-5	3	35
C=CCOc1ccc(/C=N/NC(=O)CC(=O)NC2CCCCC2)cc1	2	-1	-10	5	1	-7
COc1ccc(S(=O)(=O)N(C)CC(=O)NC2CCCCC2)cc1Cl	-2	98	-1	-6	11*	0
Nc1cc2c(cc1Br)-c1ccc(F)cc1C2O (stereo not given)	0	6	-12	-3	18*	?
Cc1ccccc1NC(=O)Nc1ccc2c(c1)C(=O)N(C)[C@H]1CC[C@@H](CC(=O)NCC3CC3)O[C@@H]1CO2	nt	nt	nt	nt	nt	0
Cc1cc(NC(=O)NC2(C(F)(F)F)Oc3ccc(Cl)cc3O2)no1 (stereo not given)	nt	-30	105*	-5	-4	-2
Cc1ccc(C(=O)Nc2ncc([N+](=O)[O-])s2)cc1	-6	37*	-4	-3	-1	-82
C[C@H]1CN([C@@H](C)CO)C(=O)c2cccc(NS(=O)(=O)c3ccc(Cl)cc3)c2O[C@H]1CN(C)S(C)(=O)=O	nt	nt	nt	nt	nt	-1
Brc1ccsc1/C=N/Nc1ccccc1	1	6	5	-2	-6	nt
CCC(=O)Nc1ccc2c(c1)C(=O)N(C)[C@@H]1CC[C@@H](CC(=O)NCCc3ccccc3)O[C@@H]1CO2	nt	nt	nt	nt	nt	0
CCOc1ccc(OCC)c(S(=O)(=O)NCc2ccccc2)c1	0	6	55*	4	0	-2
O=C(COC(=O)C1CC1)c1c[nH]c2ccccc12	6	3	-8	-3	2	48*
Cn1c(SCc2ccc(C#N)cc2Cl)nc2ccccc21	5	8	-3	3	2	87*
COc1cc(NC(=O)c2oc3ccccc3c2C)ccc1NC(=O)c1ccco1	1	4	0	2	24*	1
CN1CCCCCC1=Nc1ccc([N+](=O)[O-])cc1	2	-2	-2	-5	0	nt
O=C(Cc1ccccn1)N[C@H]1CC[C@H](CCn2cc(-c3ccccc3)nn2)O[C@@H]1CO	nt	nt	nt	nt	nt	5
CCOC(=O)c1sc(NC(=O)Nc2ccccc2F)nc1C	-2	2	-12	4	-5	-65
COc1ccc(Nc2cc(C(=O)NCCCN3CCN(C)CC3)c3ccccc3n2)cc1OC	1	21	-2	-8	0	nt
O=C(N/N=C/c1ccc(OC(=O)c2ccccc2)cc1)c1cccnc1	-2	-8	16	4	-17	-3
COc1ccc(S(=O)(=O)N(C)C[C@H]2Oc3ccc(NC(=O)Cn4cnnn4)cc3CC(=O)N([C@H](C)CO)C[C@H]2C)cc1	nt	nt	nt	nt	nt	0
COc1cccc(S(=O)(=O)NCc2ccc(C(=O)Nc3ccc(C)cc3)cc2)c1	-1	-10	-11	-7	17*	8
COc1ccc(CCn2c(C)cc(C(=O)COC(=O)c3ccc(NC(=O)CC#N)cc3)c2C)cc1	nt	5	-3	40*	8	-1
CCOC(=O)N1CCN(c2ncnc3c2cnn3-c2ccc(OC)cc2)CC1	-1	48*	-13	0	-1	22
COCC(=O)Nc1c(C(=O)Nc2ccc3c(c2)OCO3)oc2ccccc12	6	13	35	4	-1	63*
